The list is not random: actives were taken first. Their share in the collection is about 7.5%.
NPC1 prom act = NPC1 promoter activation; actives 2.4% (n = 320,000); Potency, µM (series often up to 9.22 µM), actives largely listed as activators; Huh7 NPC1 promoter luciferase reporter, 24 h; note: nearly all actives have a fitted effect of over 60% in size
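In 1536-well qHTS, Huh7 cells harboring an NPC1 promoter–luciferase construct received compound for 24 h; activation was quantified by luminescence following luciferase reagent addition.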
FLuc counter = inhibits or activates purified firefly luciferase, miR-21 counter-screen; purified FLuc, Km substrates, luminescence inhibition; Potency, µM (doses to about 57.5 µM), hits mostly inhibitors; actives 6.9% (n = 360,000); note: nearly all actives have a fitted effect of over 55% in size
Target sequence (P08659 whole entry, looked up): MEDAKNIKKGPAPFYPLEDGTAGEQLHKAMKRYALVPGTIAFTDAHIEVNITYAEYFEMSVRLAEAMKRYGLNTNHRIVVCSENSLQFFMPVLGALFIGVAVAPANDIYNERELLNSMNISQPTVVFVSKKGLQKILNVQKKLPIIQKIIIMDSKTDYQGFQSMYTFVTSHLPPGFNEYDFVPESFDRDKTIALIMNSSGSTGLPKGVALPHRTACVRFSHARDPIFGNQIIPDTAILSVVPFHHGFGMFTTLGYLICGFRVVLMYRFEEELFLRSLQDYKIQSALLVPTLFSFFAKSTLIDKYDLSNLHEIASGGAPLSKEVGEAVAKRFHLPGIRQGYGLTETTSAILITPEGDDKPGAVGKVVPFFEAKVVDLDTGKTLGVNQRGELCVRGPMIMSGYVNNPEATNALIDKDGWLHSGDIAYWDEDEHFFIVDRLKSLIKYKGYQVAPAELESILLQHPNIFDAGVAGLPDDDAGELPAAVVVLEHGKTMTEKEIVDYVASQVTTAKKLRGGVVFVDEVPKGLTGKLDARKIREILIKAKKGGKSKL
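Biochemical qHTS of compounds, final roughly 60 µM downward over six points, against 10 nM purified firefly luciferase using Km concentrations of substrates (10 uM D-luciferin, 10 uM ATP) in Tris acetate pH 7.5 buffer; luminescence output.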
Luc counter = Kinase-Glo luciferase inhibition (counter-screen). Kinase-Glo luciferase, ATP luminescence, 8 min. actives 0.28% (n = 200,000). Potency, µM (top dose mostly 38.3 µM), usual class: inhibitors. Q27757; note: nearly all actives have a fitted effect of over 60% in size
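Compounds were added to a substrate mix at pH 7.2 (50 mM imidazole, 10 uM ATP, within the enzyme's linear range), followed by Kinase-Glo detection reagent; luminescence was measured after 8 minutes at ambient temperature.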
SMN2 splice enh = enhancers of SMN2 splice variant expression | HEK293 SMN2-luciferase splicing reporter, luminescence, 30-36 h | Potency, µM (series often up to 46.1 µM), actives largely listed as activators | actives 2.8% (n = 210,000); note: nearly all actives have a fitted effect of over 55% in size
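HEK293 cells carry an SMN2 minigene-luciferase reporter in which exon 7 inclusion puts luciferase in frame. Cells were seeded at 2000 cells/well, attached for 10-12 hours, then exposed to compounds for 30-36 hours at 37C before ONE-Glo luminescence.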
Rab9 promoter act = activates the Rab9 promoter; Huh7 Rab9 promoter-luciferase reporter, luminescence, 24 h; Potency, µM (titrated, usually from 9.22 µM), most hits filed as activators; actives 2.8% (n = 320,000); note: nearly all actives have a fitted effect of over 60% in size
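Rab9 promoter-driven luciferase in stably transfected Huh7 cells; 1500 cells/well rested 2 h, exposed to compound in DMSO for 24 h at 37 °C, 5% CO2. Luminescence read 10 min after adding luciferase reagent at ambient temperature.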
ELG1 genotoxic = inducers of genotoxicity in HEK293T ELG1-luciferase cells | HEK293T ELG1-luciferase reporter, luminescence, 16 h | Potency, µM (top dose mostly 46 µM), hits mostly activators | actives 1.3% (n = 330,000) | AID 504466; note: nearly all actives have a fitted effect of over 60% in size
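Cells (2,000/well) expressing the ELG1-luciferase fusion are dosed by pin tool and kept 16 hr at 37 °C, 5% CO2. Signal comes from ONE-Glo luciferase reagent after 30 min at room temperature.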
Hits are given with their value; n = inactive; u = inconclusive; x = not tested or not shown; [ ] = dose if it differs, or a comment. Calls come from the whole dose curve; as a rule, active = well fitted curve in the direction sought with a large enough effect; inconclusive = small, poorly fitted or top-dose-only effect, or another doubt; inactive = no such curve, though single readings can be large; an effect the other way counts as inactive or inconclusive.

SMILES	NPC1 prom act	FLuc counter	Luc counter	SMN2 splice enh	Rab9 promoter act	ELG1 genotoxic
CCc1ccc(NC(=O)CSc2nnc(-c3nonc3NC(C)=O)n2-c2ccccc2)cc1	x	n	x	x	x	x
COc1cc(/C=C2\SC(N)=NC2=O)ccc1O	n	u	x	x	n	n
CC(C)OC(=O)Cn1nnc2c(cnn2-c2ccccc2)c1=O	n	17µM	n	n	n	n
O=C(NC(=S)Nc1ccc2cn[nH]c2c1)c1ccccc1	3.5µM	19µM	n	18µM	4.5µM	n
COC(=O)[C@@]1(Cc2ccccc2)[C@H]2c3cc(C(=O)N4CCCC4)n(Cc4nc5ccccc5[nH]4)c3C[C@H]2CN1C(=O)c1ccccc1	x	x	n	n	x	x
Cc1ccc(-c2csc(N3CCC(C(N)=O)CC3)n2)cc1	1.3µM	11µM	x	x	2µM	n
COc1ccc(/C=C/C(=O)Oc2cccc(/C=N/NC(=O)COc3c(C)cccc3C)c2)cc1	1.6µM	n	n	u	2.8µM	u
COc1ccc(N=C2NC(=O)S/C2=C\c2ccc(N(C)C)cc2)cc1	u	21µM	n	u	u	u
COc1ccccc1NC(=O)c1oc2ccccc2c1NC(=O)c1c(F)cccc1F	x	u	x	n	x	x
COc1cccc(C2=NNC(=NCc3ccccc3)SC2)c1	n	21µM	n	u	u	n
CC(C)C(NC(=O)OCc1ccccc1)C(=O)OCC(=O)N1CCCCC1 (configuration not stated)	n	17µM	n	u	u	21µM
Cc1cc(C)cc(N2CC(c3nc(-c4ccccc4C)no3)CC2=O)c1 (configuration not stated)	x	n	x	x	x	x
COc1cc(C)ccc1OCc1cc(C(=O)NCCN2CCOCC2)no1	2.2µM	11µM	x	x	4µM	u
COc1cccc(COc2cc3ccccc3nc2C)c1	n	19µM	n	n	n	n
COCCCn1c(SCC(=O)OC2CCCCC2)nnc1-c1cccs1	n	19µM	n	n	n	n
O=C(Nc1nc2nccc(-c3ccccc3)n2n1)c1ccc(F)cc1	n	n	n	n	n	n
Nc1[nH]nc2nc(NCc3ccccc3)c3c(c12)CCN(Cc1ccccc1)C3	n	n	n	25µM	n	n
C=CC[C@H](CC(=O)N(CCO)Cc1ccccc1)C(=O)N[C@H](COC(=O)[C@@H](CC=C)Cc1ccc(F)cc1)Cc1ccccc1	x	x	x	x	x	n
Cn1c(SCC(=O)N2CCc3ccccc32)nc2cccnc21	n	n	n	n	n	n
Cc1noc(NS(=O)(=O)c2ccc(NC(=O)c3ccc(OC(C)C)cc3)cc2)c1C	n	13µM	n	x	n	n
Cc1cccc(C(=O)OCC(=O)NC(=O)Cc2ccccc2)c1O	n	n	x	x	n	n
COc1ccc(OCc2nc3ccccc3n2Cc2ccccc2Cl)cc1	x	u	x	n	x	x
COc1ccc(-c2cn(-c3ccccc3)nc2C(=O)O)cc1OC	n	12µM	x	x	n	n
COC(=O)c1ccc(OCC2c3cc(OC)c(OC)cc3CCN2C(=O)Cc2ccc(OC)c(OC)c2)cc1 (configuration not stated)	x	n	x	x	x	x
O=S(=O)(O)C(c1ccccc1)[C@@H](O)c1ccccc1 (some centres not stated)	x	x	n[7.66 µM]	n[9.22 µM]	x	x
SMILES	NPC1 prom act	FLuc counter	Luc counter	SMN2 splice enh	Rab9 promoter act	ELG1 genotoxic
Cc1ccc(Cn2c(CCNC(=O)C(C)C)nc3ccccc32)cc1	x	n	x	n	x	x
CCOc1ccc2cc(C#N)c(SCC(=O)N3CCOCC3)nc2c1	3.98µM	u	n	n	3.98µM	2.59µM
O=c1cc(-c2ccccc2)nc2cc(-c3ccc(Br)cc3)[nH]n12	u	n	x	x	u	n
COc1cc(/C=N/Nc2ccc(Cl)c(C(=O)O)c2)ccc1OC(=O)c1cccs1	n	24µM	n	n	u	n
CCCNc1nc(C)nc2c1cnn2CCc1ccccc1	n	n	n	n	n	u
CCC(=O)NNc1nc2c(F)cc(F)cc2s1	n	n	n	n	n	n
O=C(/C=C/c1ccc(N2CCC(c3ccccc3)=N2)cc1)c1ccccc1	n	15µM	n	n	n	n
O=C(O)c1ccc(N/N=C/c2ccc(-c3ccc(Br)cc3)o2)cc1	n	2.39µM	x	x	n	u

High-throughput results from PubChem.
